Bioassay records deposited in PubChem by several laboratories.
A selection: hits, their analogues and other compounds. The true share with any hit is near 1.6%.
Rce1 inhib – yeast Rce1p protease inhibitors, primary screen, biochemical, fluorescence, cell-free homogeneous | CAAX prenyl protease 2 (Saccharomyces cerevisiae (strain ATCC 204508 / S288c)), Q03530 | yeast membranes, quenched prenylated peptide cleavage fluorescence | calls only | 290,000 tested, 0.27% active;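 active = fall in fluorescence gain of 50% or more versus controls, with final raw signal at or below 3038400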
Target sequence (Q03530 whole entry, looked up): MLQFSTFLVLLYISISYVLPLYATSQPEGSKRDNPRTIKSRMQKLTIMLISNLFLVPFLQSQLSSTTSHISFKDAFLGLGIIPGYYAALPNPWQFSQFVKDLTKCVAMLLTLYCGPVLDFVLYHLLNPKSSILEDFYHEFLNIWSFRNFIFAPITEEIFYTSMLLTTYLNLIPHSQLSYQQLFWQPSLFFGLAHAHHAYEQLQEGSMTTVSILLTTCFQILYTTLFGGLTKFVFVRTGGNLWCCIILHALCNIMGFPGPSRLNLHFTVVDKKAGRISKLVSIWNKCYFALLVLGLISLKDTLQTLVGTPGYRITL
V-ATPase pH – regulators of yeast V-ATPase proton pumping, primary screen, pHLuorin cytosolic pH fluorescence | 350,000 tested, 0.37% active | response, % at 10 µM | AID 504577, 2011 | S. cerevisiae; in the data active = response mostly above about 7.3%, no sharp cut-off; inactive = mostly below about 5.4%; also: actives read high
NALP1 inh – NALP1 inflammasome inhibitors in reconstituted yeast, colorimetric, S. cerevisiae, triplicate retest. S. cerevisiae NALP1/ASC/caspase-1 growth, X-gal OD620, 72 h. inhibition, % at 10 µM. 280,000 tested, 0.61% active; in the data active = inhibition mostly above about 24%, no sharp cut-off; inactive = mostly below about 32%
PERK inhibitor – block of dimerizer-induced PERK translation repression, primary screen, PERK inhibitor project, CHO PERK-DD cells, SEAP luminescence, HTS; inhibition, % at 5.6 µM; 220,000 tested, 0.17% active; Eukaryotic translation initiation factor 2-alpha kinase 3 (Homo sapiens), Q9NZJ5; CHO PERK-DD fusion, SEAP luminescence translation reporter; AID 1416, 2008;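 active = inhibition above the mean inhibition of all tested compounds plus 3 SD, set separately per screening campaign, cut at about 2.9% in these data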;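 also: PERK kinase domain activated by AP20187 dimerizer at 100 nM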
Yeast superoxide – reduction of superoxide in aged yeast, primary screen, HTS. S. cerevisiae aged cells, superoxide DHE fluorescence; stronger effect = lower value. superoxide response (% of plate mean), % at 10 µM. 330,000 tested, 0.18% active;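 active = superoxide response under a set limit, about three screen SD below normal, cut at about 65% in these data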;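 also: yeast aged for seven days with compound at 30 °C before DHE staining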
NALP3 yeast inh – NALP3 inflammasome inhibitors in reconstituted yeast, primary screen, luminescence, uHTS; Yeast reconstituted NLRP3/ASC/caspase-1, beta-gal luminescence, 24 h; inhibition, % at 10 µM; 330,000 tested, 0.39% active; AID 2825, 2010;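 active = inhibition of 50% or more; inactive = inhibition below 50%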
Each line names hits and unclear results; the compound was inactive in the other large screens; ! = not active in a repeat.

CCOC(CCc1c(C)nc(NC(C)=O)[nH]c1=O)OCC	PERK inhibitor 3.1 (no result: NALP3 yeast inh)
Cn1c(=O)c2[nH]c(CCCCCCCc3nc4ccccc4[nH]3)nc2n(C)c1=O	none (no result: Rce1 inhib, NALP1 inh, PERK inhibitor, Yeast superoxide, NALP3 yeast inh)
CC12C=CC3(CN(Cc4ccccc4)C(=O)C3C1C(=O)NCc1ccco1)O2 (stereo unspecified)	V-ATPase pH 17
COc1ccc(C2c3c(ncn(CCCO)c3=N)Oc3ccc4ccccc4c32)cc1 (stereo unspecified)	Rce1 inhib active (no result: NALP1 inh)
CC(C)CNC(=O)Nc1ccc(F)c(Cl)c1	Rce1 inhib active
COc1ccccc1OCC(=O)Nc1ccc2c(c1)OCCO2	none (no result: PERK inhibitor)
CC(=O)c1ccc(N2CCN(C(=O)CNC(=O)c3ccc(Br)o3)CC2)cc1	none (no result: Rce1 inhib, NALP1 inh, PERK inhibitor, Yeast superoxide, NALP3 yeast inh)
CN1/C(=C/C(=O)CSc2ccccc2C(=O)O)C(C)(C)c2ccccc21	NALP1 inh 44.9
Cn1ncc(SCc2ccccc2)c(Cl)c1=O	none (no result: Rce1 inhib)
CCN(CC(=O)Nc1ccccc1SC)Cc1nc2ccccc2c(=O)[nH]1	Yeast superoxide 62 (no result: NALP1 inh)
O=C1OCC/C1=C\c1ccc2c(c1)OCO2	none
COc1ccc(OCCOC(=O)CNC(=O)c2ccc(F)cc2)cc1	none (no result: Rce1 inhib, NALP1 inh, PERK inhibitor, Yeast superoxide, NALP3 yeast inh)
CCOC(=O)c1nnn2c1nc(N1CCOCC1)c1ccccc12	Rce1 inhib active
COc1ccc(Cl)cc1C(=O)Nc1ccc2c(c1)OCO2	Rce1 inhib active
O=C(O)c1cocc1C(=O)O	none (no result: Rce1 inhib, NALP1 inh, PERK inhibitor, Yeast superoxide, NALP3 yeast inh)
COC(=O)c1ccc2c(c1)C(C)(C)C(/C=C/c1ccc(O)cc1)=[N+]2C	NALP1 inh 52
C[C@H]1CN([C@@H](C)CO)C(=O)c2cc(-c3cccc(C#N)c3)cnc2O[C@H]1CN(C)C(=O)c1ccccn1	none (no result: Rce1 inhib, NALP1 inh, PERK inhibitor, Yeast superoxide, NALP3 yeast inh)
CN(C)C(=O)c1cc2cc([N+](=O)[O-])ccc2s1	none
COc1ccc(C(=O)N2CCCC(Nc3ccc(F)cc3)C2)c(OC)c1 (stereo unspecified)	NALP1 inh 30 (no result: Rce1 inhib, PERK inhibitor)
Cc1ccc(CN2CCN(Cc3cnc(N4CCOCC4)s3)CC2CCO)o1 (stereo unspecified)	NALP1 inh 26
CN(C)c1cc(C(F)(F)F)nc(-c2ccccn2)n1	none
CC(=O)c1ccc(-c2ccc(C(=O)N3CCC(C(N)=O)CC3)o2)cc1	Rce1 inhib active (no result: NALP1 inh, PERK inhibitor)
Cc1ccnc(NS(=O)(=O)c2ccc(NS(=O)(=O)c3cc(Cl)ccc3Cl)cc2)n1	NALP1 inh 40.4 (no result: PERK inhibitor)
Cc1c([N+](=O)[O-])cc(N2C(=O)C=CC2=O)cc1[N+](=O)[O-]	none (no result: Rce1 inhib, NALP1 inh, PERK inhibitor, Yeast superoxide, NALP3 yeast inh)
CCc1cc(-c2cnnn2Cc2ccccc2)ccc1-c1cn(CC(C)C)nn1	none (no result: Rce1 inhib, NALP1 inh, PERK inhibitor, Yeast superoxide, NALP3 yeast inh)
CC(=O)C(C(C)=O)C1(O)C(=O)c2ccccc2C1=O	PERK inhibitor 3.0
Cn1ncc(S(=O)(=O)Cc2ccccc2)c(Cl)c1=O	V-ATPase pH 19, NALP1 inh 108
C[C@H]1CN([C@@H](C)CO)C(=O)c2cc(Br)cnc2O[C@@H]1CN(C)C(=O)c1ccncc1	none (no result: Rce1 inhib, NALP1 inh, PERK inhibitor, Yeast superoxide, NALP3 yeast inh)
Cc1ccc(-n2ncc3c(NCc4ccccc4)ncnc32)cc1	NALP1 inh 41 (no result: V-ATPase pH)
O=C1CC(N2CCN(c3ccc(Cl)cc3)CC2)C(=O)N1c1ccc(F)cc1 (stereo unspecified)	none (no result: PERK inhibitor)
CN1C(=O)[C@H]2[C@@H](c3ccc(C(F)(F)F)cc3)N[C@]3(CCCN(Cc4ccc(Br)cc4)C3=O)[C@H]2C1=O	none (no result: Rce1 inhib, NALP1 inh, PERK inhibitor, Yeast superoxide, NALP3 yeast inh)
COc1cc(/C=C/C(=O)c2ccc([N+](=O)[O-])o2)ccc1O	none (no result: NALP1 inh, PERK inhibitor)
CCOc1ccc(S(=O)(=O)N(CCO)CCO)cc1-c1nc2c(C(C)(C)C)nn(C)c2c(=O)[nH]1	none
Cc1cc(N2C(=O)C=CC2=O)c([N+](=O)[O-])cc1C	NALP1 inh 64
O=C(/C=C/Nc1ccc(F)c(Cl)c1)c1ccco1	NALP1 inh 31
CC(=O)Nc1c(Br)cc(N2C(=O)CCC2=O)cc1Br	PERK inhibitor 3.1
